Assay [1] can be described thus: CCTE_Harrill_HTTr_Viability_MCF7: CCTE's 6-hour Cell Viability Assessment for the High-Throughput Transcriptomics (HTTr) Platform, in MCF-7 cells cultured in DMEM + 10% fetal bovine serum, Harrill Lab (AID 2284010). An outline of the steps:
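MCF-7 cells in DMEM + 10% FBS, 384-well, exposed 6 h to an eight-point dilution series. Membrane integrity scored by high-content imaging of propidium iodide exclusion; bidirectional fit versus DMSO.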

Assay [2] is described as follows: CCTE_Harrill_HTTr_Apoptosis_MCF7: CCTE's 6-hour Apoptosis Assessment for the High-Throughput Transcriptomics (HTTr) Platform, in MCF-7 cells cultured in DMEM + 10% fetal bovine serum, Harrill Lab (AID 2284011). An outline of the steps: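 MCF-7 (DMEM + 10% FBS), 384-well; 8-pt dilution series, 6 h chemical exposure; caspase-3/7 activation via CellEvent Caspase 3/7 Green, HCI; bidirectional fit vs DMSO.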

Assay [3] concerns the target Nucleoli Translocation, AR (gene 367) (UniProt P10275). Kind of assay: UPITT_HCI_U2OS_AR_TIF2_Nucleoli_Agonist: University of Pittsburgh U2OS Androgen Receptor-Transcriptional Intermediary Factor 2 (AR-TIF2) Agonism High Content Imaging Assay for Nucleoli Translocation (AID 2283998; active = hit-call score of the fitted dose curve at least 0.9, where 1 is the maximum). The method in brief:
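Readout is red (AR-RFP) fluorescence localized to nucleoli, measured by high-content imaging and analysed for increase relative to DMSO. Compound series spanned 0.195 to 50 uM final in 0.5% DMSO.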

Assay [4] has as its target Ratio of Nucleoli Translocation and Cytoplasm, AR (gene 367) (UniProt P10275). Kind of assay: UPITT_HCI_U2OS_AR_TIF2_Nucleoli_Cytoplasm_Ratio_Antagonist: University of Pittsburgh U2OS Androgen Receptor-Transcriptional Intermediary Factor 2 (AR-TIF2) Antagonism High Content Imaging Assay for Ratio of Nucleoli Translocation and Cytoplasm (AID 2283999; active = hit-call score of the fitted dose curve at least 0.9, where 1 is the maximum;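 note: antagonists lower the DHT-driven ratio of nucleolar to cytoplasmic red signal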). An outline of the steps:
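U2OS cells co-expressing RFP-tagged human AR and GFP-tagged TIF2, antagonist mode with DHT as baseline. Nucleolar-to-cytoplasmic red fluorescence ratio imaged by high-content microscopy; final compound 20 uM (0.2% DMSO) primary, 0.195–50 uM (0.5% DMSO) concentration-response.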

For assay [5] the target is unchanged. Kind of assay: UPITT_HCI_U2OS_AR_TIF2_Nucleoli_Cytoplasm_Ratio_Agonist: University of Pittsburgh U2OS Androgen Receptor-Transcriptional Intermediary Factor 2 (AR-TIF2) Agonism High Content Imaging Assay for Ratio of Nucleoli Translocation and Cytoplasm (AID 2284000; active = hit-call score of the fitted dose curve at least 0.9, where 1 is the maximum;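 note: hits raise the red nucleolar to cytoplasm ratio above vehicle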). An outline of the steps: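 Read-out first: nucleolar-to-cytoplasm ratio of red (AR-RFP) signal, quantified by high-content imaging in U2OS cells co-expressing TIF2-GFP. Activity is scored as signal increase over DMSO. Single-point screening used 20 uM final (0.2% DMSO).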

Assay [6] in a line: CCTE_Shafer_MEA_dev_firing_rate_mean: CCTE's Neural Network Formation Assay for Mean Firing Rate, Shafer Lab (AID 2284031). The method in brief: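 Primary rat cortical neurons on 48-well MEA plates, exposed from plating day 0 with dosing renewed on DIV 5 and 9. Mean well firing rate over active electrodes, recorded days 5, 7, 9, 12, summarised as trapezoidal AUC.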
Assay [7] in a line: CCTE_Shafer_MEA_dev_per_burst_spike_percent: CCTE's Neural Network Formation Assay for Percent of Spikes in a Burst, Shafer Lab (AID 2284032).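 Note: fitted as a decrease in burst spike percentage below DMSO baseline.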 An outline of the steps: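 Rat primary cortical neurons on 16-electrode MEA wells, dosed from plating day 0 for 12 days with renewal on DIV 5 and 9; spikes-in-bursts percentage averaged over bursting electrodes, collapsed as AUC across days 5, 7, 9, 12; loss direction versus DMSO.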

The nature of assay [8]: CCTE_Shafer_MEA_dev_active_electrodes_number: CCTE's Neural Network Formation Assay for Number of Active Electrodes, Shafer Lab (AID 2284040; active = hit-call score of the fitted dose curve at least 0.9, where 1 is the maximum;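 note: potency for loss of active electrodes versus DMSO so lower counts are hits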). The method in brief: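 Primary rat cortical neurons on 16-electrode MEA wells, exposed from day 0 through day 12 with compound renewed at DIV 5 and 9 feeds. Active electrodes (mean firing ≥5 spikes/min) counted at DIV 5, 7, 9, 12; trapezoidal AUC across days, loss-of-signal versus DMSO.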

Assay [9] is described as follows: CCTE_Shafer_MEA_dev_burst_rate: CCTE's Neural Network Formation Assay for Burst Rate, Shafer Lab (AID 2284042). The method in brief: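 Developmental network assay measuring how 12-day exposure of rat cortical neuron cultures alters bursting on extracellular MEA recordings. Values are AUC of well-mean burst rate across four recording days, relative to DMSO vehicle.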

The nature of assay [10]: CCTE_Shafer_MEA_dev_bursting_electrodes_number: CCTE's Neural Network Formation Assay for Number of Bursting Electrodes, Shafer Lab (AID 2284043; active = hit-call score of the fitted dose curve at least 0.9, where 1 is the maximum;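 note: potency is for loss of bursting electrodes relative to DMSO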). The method in brief: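 Read-out is the per-well number of electrodes bursting at least once every 2 minutes, recorded on days 5, 7, 9 and 12 and collapsed by trapezoidal area under the curve. Cultures were primary rat cortical neurons on MEA plates, treated continuously from plating.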

The nature of assay [11]: CCTE_Shafer_MEA_dev_burst_duration_mean: CCTE's Neural Network Formation Assay for Mean Burst Duration, Shafer Lab (AID 2284045). An outline of the steps:
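Read-out: average first-to-last-spike interval within single-electrode bursts, averaged over bursting electrodes per well, then summarised as area under the curve across days 5, 7, 9 and 12. Developing rat cortical networks were exposed from day 0.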

Assay [12] can be described thus: CCTE_Shafer_MEA_dev_interburst_interval_mean: CCTE's Neural Network Formation Assay for Mean Interburst Interval, Shafer Lab (AID 2284046).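 Note: well-mean interburst interval of bursting electrodes as AUC over four recording days; curve fitted for decrease in interburst interval relative to DMSO.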 The method in brief:
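Network formation assay in primary rat cortical cultures, exposed from DIV 0 to 12. Mean interburst interval per well, integrated as AUC over four recordings.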

Assay [13] is described as follows: CCTE_Shafer_MEA_dev_inter_network_spike_interval_mean: CCTE's Neural Network Formation Assay for Mean Inter-network Spike Interval, Shafer Lab (AID 2284047). The method in brief:
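Compound was given at plating to primary rat cortical neurons and renewed with full medium changes on DIV 5 and 9. Extracellular activity was recorded on days 5, 7, 9, 12; AUC values were fitted for loss relative to DMSO control.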

Assay [14] in a line: CCTE_Shafer_MEA_dev_network_spike_number: CCTE's Neural Network Formation Assay for Number of Network Spikes, Shafer Lab (AID 2284048).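 Note: synchronized bursts across electrodes counted on days 5 7 9 12 and integrated as AUC.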 An outline of the steps: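 Developing networks of primary rat cortical neurons are treated over 12 days starting at plating, with media and compound fully replaced on DIV 5 and 9. Network spike counts from four recording days are integrated as trapezoidal AUC.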

Assay [15] in a line: CCTE_Shafer_MEA_dev_network_spike_peak: CCTE's Neural Network Formation Assay for Mean Number of Electrodes in Network Spike, Shafer Lab (AID 2284049).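 Note: fitted for loss of signal meaning fewer electrodes in network spikes than DMSO.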 The method in brief: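 Rat cortical primary culture, 1.5 x 10^5 cells/well, 48-well MEA (16 electrodes/well). Dosing day 0 through DIV 12, full media/compound exchange DIV 5, 9. AxIS adaptive spike detection; AUC over days 5/7/9/12; loss-of-signal vs DMSO.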

A short description of assay [16]: CCTE_Shafer_MEA_dev_spike_duration_mean: CCTE's Neural Network Formation Assay for Mean Spike Duration, Shafer Lab (AID 2284051).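 Note: mean network spike duration pooled as area under curve over DIV 5 to 12 recordings; potency for a decrease in mean network spike duration versus DMSO.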 The method in brief:
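With DMSO as baseline, loss of mean network spike duration was scored from extracellular recordings of rat cortical neurons on MEA plates. Exposure spanned plating to DIV 12; the four recording days were collapsed into one AUC value.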

The nature of assay [17]: CCTE_Shafer_MEA_dev_network_spike_duration_std: CCTE's Neural Network Formation Assay for Standard Deviation of Network Spike Duration, Shafer Lab (AID 2284052).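 Note: area under curve of spike duration SD across recording days 5 to 12; hits are decreases in network spike duration SD versus DMSO vehicle.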 The method in brief:
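Developing networks of rat cortical neurons were exposed over twelve days in vitro on 48-well MEA plates. Trapezoidal AUC of recordings (DIV 5–12) was analysed for signal loss relative to DMSO vehicle.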

Assay [18] can be described thus: CCTE_Shafer_MEA_dev_per_network_spike_spike_number_mean: CCTE's Neural Network Formation Assay for Mean Number of Spikes in a Network Spike, Shafer Lab (AID 2284053).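 Note: fitted as decrease in spikes per network spike relative to DMSO.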 The method in brief: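 First, rat cortical cells (1.5 x 10^5/well) were seeded onto MEA wells; second, dosing began at plating and was refreshed on DIV 5 and 9; finally, network-spike spike counts across DIV 5–12 were summarized as AUC.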

Assay [19] in a line: CCTE_Shafer_MEA_dev_per_network_spike_spike_percent: CCTE's Neural Network Formation Assay for Percent of Spikes in a Network Spike, Shafer Lab (AID 2284054). An outline of the steps: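 Rat primary cortical cultures, 1.5 x 10^5 cells/well on MEA. Continuous compound exposure d0–12, medium/compound renewed DIV 5, 9. Network-spike spike % (0.05 s peak window), AUC over 4 recordings, DMSO baseline.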

The nature of assay [20]: CCTE_Shafer_MEA_dev_LDH: CCTE's Lactate Dehydrogenase Assay for Cytotoxicity in the Neural Network Formation Assay, Shafer Lab (AID 2284068; active = hit-call score of the fitted dose curve at least 0.9, where 1 is the maximum;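 note: exposure for twelve days from plating with re-dosing on DIV 5 and 9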). An outline of the steps:
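Developing rat cortical networks on MEA plates are exposed to compound for 12 days from plating. LDH activity is measured spectrophotometrically, with DMSO as baseline.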

The nature of assay [21]: CCTE_Shafer_MEA_dev_AB: CCTE's Alamar Blue Assay for Cytotoxicity in the Neural Network Formation Assay, Shafer Lab (AID 2284083; active = hit-call score of the fitted dose curve at least 0.9, where 1 is the maximum;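 note: resazurin reduction fluorescence as viability of cultured neurons; twelve days of exposure from plating with re-dosing on DIV 5 and 9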). An outline of the steps:
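Cytotoxicity companion to the developmental MEA: primary rat cortical neurons, 12-day exposure starting day 0, compound refreshed DIV 5 and 9; resazurin fluorescence, fitted against DMSO vehicle.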
For orientation: Resazurin is reduced to fluorescent resorufin, in cell work by metabolically active cells.

Assay [22] is described as follows: CCTE_Shafer_MEA_dev_mutual_information_norm: CCTE's Neural Network Formation Assay for Mutual Information Normalization, Shafer Lab (AID 2284091). The method in brief:
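Developing rat cortical networks on 16-electrode MEA wells are treated throughout formation (DIV 0–12). Shared electrode information is recorded four times, converted to area-under-curve, and fitted for decreases against DMSO vehicle.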

Assay [23] is described as follows: CCTE_Harrill_HTTr_CellCount_MCF7: CCTE's Cell Proliferation Assessment for the High-Throughput Transcriptomics (HTTr) Platform, Harrill Lab (AID 2284012; active = hit-call score of the fitted dose curve at least 0.9, where 1 is the maximum;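 note: cells exposed to compound for six hours; intended direction is loss of nuclei count meaning fewer cells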). An outline of the steps: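 MCF7 cells exposed 6 hours to an eight-point dilution series; Hoechst-stained nuclei counted by high-content imaging. Bidirectional curve fitting against DMSO baseline.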

Molecules are shown by their SMILES. Results filed as inconclusive are left out. Activity calls are given as the source filed them. Rule for the calls, unless noted: active = hit-call score of the fitted dose curve at least 0.9, where 1 is the maximum; inactive = score below 0.9.

Ratio of Nucleoli Translocation and Cytoplasm, AR (gene 367), sequence (P10275 whole entry, looked up): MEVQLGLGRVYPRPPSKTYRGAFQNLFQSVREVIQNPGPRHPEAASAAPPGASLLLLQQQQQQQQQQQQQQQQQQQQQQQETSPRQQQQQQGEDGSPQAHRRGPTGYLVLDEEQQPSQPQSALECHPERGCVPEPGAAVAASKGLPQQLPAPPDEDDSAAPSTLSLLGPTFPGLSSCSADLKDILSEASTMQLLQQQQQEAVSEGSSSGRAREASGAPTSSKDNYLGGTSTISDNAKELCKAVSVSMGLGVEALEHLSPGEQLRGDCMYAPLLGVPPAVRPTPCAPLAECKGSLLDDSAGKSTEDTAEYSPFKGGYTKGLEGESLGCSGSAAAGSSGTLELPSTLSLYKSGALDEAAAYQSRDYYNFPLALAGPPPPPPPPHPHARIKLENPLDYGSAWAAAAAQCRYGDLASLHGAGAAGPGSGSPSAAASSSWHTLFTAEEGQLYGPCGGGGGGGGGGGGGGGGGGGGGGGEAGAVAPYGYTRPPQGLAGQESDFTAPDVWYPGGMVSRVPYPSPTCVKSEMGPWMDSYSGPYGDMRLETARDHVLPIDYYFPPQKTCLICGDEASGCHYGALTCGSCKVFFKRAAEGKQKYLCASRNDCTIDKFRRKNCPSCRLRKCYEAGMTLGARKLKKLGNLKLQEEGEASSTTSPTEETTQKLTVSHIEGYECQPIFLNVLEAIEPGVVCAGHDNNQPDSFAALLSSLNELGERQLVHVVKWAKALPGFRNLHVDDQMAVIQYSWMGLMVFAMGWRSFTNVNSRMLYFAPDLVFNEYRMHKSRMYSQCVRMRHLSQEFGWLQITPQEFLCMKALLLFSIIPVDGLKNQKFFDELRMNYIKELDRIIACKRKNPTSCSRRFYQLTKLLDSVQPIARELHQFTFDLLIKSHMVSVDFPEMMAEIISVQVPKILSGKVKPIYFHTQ
Nucleoli Translocation, AR (gene 367), sequence (P10275 whole entry, looked up): as above

As to `CCCCOC(=O)N(C)SN(C)C(=O)Oc1cccc2c1OC(C)(C)C2`, the result in [1] and in [2] was inactive.

In general, AC50 refers to the concentration at which the activity in the assay is half-maximal. Turning to `CCCCC(CC)COC(=O)c1cc(Br)c(Br)c(Br)c1Br` (configuration not stated), the outcome in assay [3], in [4], in [5], in assay [1], in assay [2] and in [6] was inactive. In addition, the outcome in assay [9], in assay [11], in assay [13], in assay [14], in assay [17] and in assay [22] was inactive. Further, the AC50 was 18.8 µM (active) in assay [7]; 18.7 µM (active) in [8]; 18.8 µM (active) in assay [10]; 16.8 µM (active) in [12]; 18.9 µM (active) in assay [15]; 17.7 µM (active) in [16]. The AC50 in assay [18] was 18.8 µM (active); in assay [19], 18.9 µM (active); in assay [20], 15.9 µM (active); in assay [21] it was 15.1 µM (active).

As to `CNC(=O)Oc1cccc(C(C)C)c1`, the outcome in assay [1], in assay [2] and in assay [23] was inactive.

(Values after PubChem BioAssay (EPA / NIEHS).)
